# Whole data set: some 3,700 sequences, median “z-score” near 4, cut for the highest 2% near 8.4. The sample as a whole holds a higher share of the highest values than the screen did.
# Key:
# [1] = target: PU.1 (IVT) (UniProt P17947 1-270); assay: protein-binding microarray (PBM); 20 mM HEPES pH 7.9, 100 mM NaCl, 1 mM DTT, 0.2 mg/mL BSA, 0.02% Triton X-100, 2% milk, 0.4 mg/mL salmon testes DNA; 1 h; temperature not stated; high values mean tight binding; conditions: dsDNA, one strand shown
# Method in brief: (§1)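 Custom double-stranded DNA microarrays bearing 20-bp genomic sites and single-nucleotide variants (10 probes per site, 5 per orientation) were incubated for 1 h with full-length untagged PU.1 made by coupled human in vitro transcription/translation, in HEPES pH 7.9 with 100 mM NaCl, 2% milk and salmon testes DNA. Anti-PU.1 and a fluorescent secondary antibody detected the bound protein. Each binding value is a z-score from scanned fluorescence after linear-regression normalisation.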
# [2] = target: PU.1 (IVT) (UniProt P17947 1-270); assay: as above; conditions: dsDNA, one strand shown; remark: listed apart in the source
# Method in brief: as §1
Sequence,binding signal [1] [z-score],binding signal [2] [z-score]
GCCTAGCACCGAAAGGGGAAGTGCTAAAAGTGCTAGGTCTTGATTCGCTTGACGCTGCTG,6.97,–
GCCTAGCACGAAAAGGGGAAGTGCTGGGGGTGCTAGGTCTTGATTCGCTTGACGCTGCTG,7.77,–
GCCTAGCACCAAAAAAGGAAGTGGCTGTGGTGCTAGGTCTTGATTCGCTTGACGCTGCTG,5.51,–
GCCTAGCACGAAAAGCGGAAGTGGTGTGGGTGCTAGGTCTTGATTCGCTTGACGCTGCTG,8.61,–
GCCTAGCACCAAAAAGGGAAGTGGAAGCTGTGCTAGGTCTTGATTCGCTTGACGCTGCTG,–,6.2
GCCTAGCACGAAAGGAGGAAGTGGAGGGTGTGCTAGGTCTTGATTCGCTTGACGCTGCTG,–,5.92
GCCTAGCACCAAAAGCGGAAGTGGTGCCTGTGCTAGGTCTTGATTCGCTTGACGCTGCTG,8.56,–
GCCTAGCACAAAAAAAGGAAAGGAAAGTAGTGCTAGGTCTTGATTCGCTTGACGCTGCTG,1.27,–
GCCTAGCACAAAATGAGGAAGTGCTTCTAGTGCTAGGTCTTGATTCGCTTGACGCTGCTG,8.37,–
GCCTAGCACAAAATGAGGAAGTAATTCCTGTGCTAGGTCTTGATTCGCTTGACGCTGCTG,8.66,–
GCCTAGCACAAAATGAGGAAGTGTGATTAGTGCTAGGTCTTGATTCGCTTGACGCTGCTG,7.8,–
GCCTAGCACAAAATGAGGAAGTGAACAAAGTGCTAGGTCTTGATTCGCTTGACGCTGCTG,8.02,–
GCCTAGCACAAAATGAGGAAGTGACTTTGGTGCTAGGTCTTGATTCGCTTGACGCTGCTG,8.87,–
GCCTAGCACAAAAGGAGGAAGTTGGTTGGGTGCTAGGTCTTGATTCGCTTGACGCTGCTG,7.62,–
GCCTAGCACAAAATGAGGAAGTGAGCTAAGTGCTAGGTCTTGATTCGCTTGACGCTGCTG,7.94,–
GCCTAGCACAAAATGAGGAACTGCTGTCTGTGCTAGGTCTTGATTCGCTTGACGCTGCTG,6.9,–
GCCTAGCACAAATAGAGGAAGTGGAATGGGTGCTAGGTCTTGATTCGCTTGACGCTGCTG,7.2,–
GCCTAGCACAAAATGAGGAAGTTGGATGGGTGCTAGGTCTTGATTCGCTTGACGCTGCTG,8.35,–
GCCTAGCACAAAATGAGGAAGTACCCTCTGTGCTAGGTCTTGATTCGCTTGACGCTGCTG,8.28,–
GCCTAGCACAAAATGAGGAAGTGCATTGAGTGCTAGGTCTTGATTCGCTTGACGCTGCTG,8.07,–
GCCTAGCACACAATGAGGAAGTGCTGGCCGTGCTAGGTCTTGATTCGCTTGACGCTGCTG,–,6.19
GCCTAGCACTAAAGGAGGAATTGAAACCAGTGCTAGGTCTTGATTCGCTTGACGCTGCTG,1.22,–
GCCTAGCACGCCAGGAGGAAGTGGAAATGGTGCTAGGTCTTGATTCGCTTGACGCTGCTG,4.22,–

Sequence,binding signal [1] [z-score],binding signal [2] [z-score]
GCCTAGCACGACAAGAGGAAGTGCAAGATGTGCTAGGTCTTGATTCGCTTGACGCTGCTG,4.87,–
GCCTAGCACATATGGAGGAAGTGGAACCCGTGCTAGGTCTTGATTCGCTTGACGCTGCTG,3.92,–
GCCTAGCACCTGCCAGGGAAGTGTAAGCAGTGCTAGGTCTTGATTCGCTTGACGCTGCTG,–,0.66
GCCTAGCACAAAAAGAAGAAGTGGGGCTTGTGCTAGGTCTTGATTCGCTTGACGCTGCTG,–,4.26
GCCTAGCACTGAAAGGGGAAGTCTTTTTAGTGCTAGGTCTTGATTCGCTTGACGCTGCTG,6.55,–
GCCTAGCACAAAATGAGGAAGTGGCTTTGGTGCTAGGTCTTGATTCGCTTGACGCTGCTG,8.37,–
GCCTAGCACAAAATGAGGAAGTGGAAGGGGTGCTAGGTCTTGATTCGCTTGACGCTGCTG,8.15,–
GCCTAGCACAAAATGAGGAAGTGCTGGCAGTGCTAGGTCTTGATTCGCTTGACGCTGCTG,8.14,–
GCCTAGCACTAAATGAGGAAGTGTGCTGTGTGCTAGGTCTTGATTCGCTTGACGCTGCTG,7.74,–
GCCTAGCACAAAAAGAGGAAGTCAGTTTGGTGCTAGGTCTTGATTCGCTTGACGCTGCTG,8.4,–
GCCTAGCACAAAAAGAGGAAGTGATGACCGTGCTAGGTCTTGATTCGCTTGACGCTGCTG,8.84,–
GCCTAGCACAAAAAGAGGAAGTCTGGTGTGTGCTAGGTCTTGATTCGCTTGACGCTGCTG,8.02,–
GCCTAGCACAAAAAAAGGAAGTGATAGCCGTGCTAGGTCTTGATTCGCTTGACGCTGCTG,–,6.5
GCCTAGCACAAAGAGAGGAAGTACAGTTTGTGCTAGGTCTTGATTCGCTTGACGCTGCTG,5.35,–
GCCTAGCACAAGATGAGGAAGTGAGTGTAGTGCTAGGTCTTGATTCGCTTGACGCTGCTG,–,6.13
GCCTAGCACGAAAAGAGGAAGTGAGATGTGTGCTAGGTCTTGATTCGCTTGACGCTGCTG,8.73,–
GCCTAGCACAAAAAAAGGAAGTGGACCGTGTGCTAGGTCTTGATTCGCTTGACGCTGCTG,–,6.55
GCCTAGCACGAAAAGAGGAAGTGTGAGATGTGCTAGGTCTTGATTCGCTTGACGCTGCTG,8.2,–
GCCTAGCACGAAAAGAGGAAGTGTGAGACGTGCTAGGTCTTGATTCGCTTGACGCTGCTG,7.97,–
GCCTAGCACAAAAAGAGGAAGTGATGAGTGTGCTAGGTCTTGATTCGCTTGACGCTGCTG,8.92,–
GCCTAGCACAAGAAGAGGAAGTGAGTGCTGTGCTAGGTCTTGATTCGCTTGACGCTGCTG,7.09,–
GCCTAGCACTTAATGAGGAAGTGCTGTCAGTGCTAGGTCTTGATTCGCTTGACGCTGCTG,6.5,–
